Source: PubChem BioAssay (Tox21)
Values joined by “and” are separate entries in the source; they are usually repeats but may differ in a detail not shown here. Identical values can stand only once. Inconclusive results are not listed. A call without a number means that no potency is given here. The source holds several records for some structures; these can differ, active in one and inactive in another. Active and inactive are the calls of the source. Unless noted, calls come from the whole dose curve; as a rule, active = well fitted curve in the direction sought with a large enough effect in the repeat runs; inconclusive = weak or mixed curves; inactive = no such curve, though single readings can be large; an effect the other way counts as inactive or inconclusive.

Tests used:
[1] = qHTS assay to identify small molecule agonists of the RXR signaling pathway - cell viability counter screen (AID 1159529); note: nearly all actives have a fitted effect of over 50% in size; note: potency is the fitted concentration of half-maximal effect
Method in brief: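 Viability read-out for the RXR-alpha agonist qHTS: luminescent CellTiter-Glo signal after 30 min at RT. HEK 293T bla reporter cells, 2% charcoal-stripped FBS, 16 hr compound incubation; tetraoctyl ammonium bromide as cytotoxic control.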

[2] = qHTS assay to identify small molecule antagonists of the retinoic acid receptor (RAR) signaling pathway (AID 1159552; note: nearly all actives have a fitted effect of over 50% in size; note: potency is the fitted concentration of half-maximal effect)
Method in brief: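 Using a RARE-driven luciferase construct in C3RL4 cells, retinol at 1 uM final provided the agonist stimulus while compounds were co-applied. After 6 hours at 37 C, luminescence was recorded to flag inhibitors of retinol signaling.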

[3] = qHTS assay to identify small molecule agonists of the retinoic acid receptor (RAR) signaling pathway (AID 1159553); conditions: C3RL4 RARE luciferase reporter, agonist, 6 h; activation: at 73.3 µM (top of the series) unless noted; note: potency is the fitted concentration of half-maximal effect
Method in brief: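 6 hr compound exposure (DMSO vehicle) of overnight-plated C3RL4 RARE-luc cells at 37 C; luminescence quantified after 30 min RT with luciferase reagent.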

[4] = qHTS assay to identify small molecule antagonists of the estrogen related receptor (ERR) signaling pathway from Tox21 library - cell viability counter screen (AID 1224834); note: nearly all actives have a fitted effect of over 30% in size; note: potency is the fitted concentration of half-maximal effect
Method in brief: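 Seeded ERR cells were rested 6 h at 37 C/5% CO2 before compounds, positive and negative controls or DMSO were added. Incubation continued for 17.5 h, and viability was then quantified by CellTiter-Fluor fluorescence.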

[5] = qHTS assay to identify small molecule agonists of the constitutive androstane receptor (CAR) signaling pathway - cell viability counter screen (AID 1224836); note: nearly all actives have a fitted effect of over 45% in size
Method in brief: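 Multiplexed viability check: HepG2-CYP2B6-hCAR cells, 15-point compound dosing, 0.75 uM PK11195 final, 23 h at 37 C, CellTiter-Fluor fluorescence.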

[6] = qHTS assay to identify small molecule antagonists of the constitutive androstane receptor (CAR) signaling pathway - cell viability counter screen (AID 1224837); note: nearly all actives have a fitted effect of over 45% in size; note: potency is the fitted concentration of half-maximal effect
Method in brief: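 To flag cytotoxic false antagonists, HepG2 hCAR/CYP2B6-2.2kb cells were treated 23 hr with 15-concentration compound series and 50 nM CITCO at 37 C/5% CO2; CellTiter-Fluor fluorescence was the measured end point.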

[7] = qHTS assay to identify small molecule antagonists of the estrogen related receptor signaling pathway with the pleiotropic PPARgamma coactivator (PGC) from Tox21 10K library - cell viability counter screen (AID 1224840; active = well fitted cell-killing curve with a large enough effect in the repeat runs, not every such curve was filed as active; note: nearly all actives have a fitted effect of over 40% in size; note: potency is the fitted concentration of half-maximal effect)
Method in brief: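 Seeded PGC/ERR cells (2,000/well, 6 h, 37 C/5% CO2) get compound by pin tool; 17.5 h incubation at 37 C; CellTiter-Fluor added, 30 min, fluorescence measured.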

[8] = qHTS assay to identify small molecule antagonists of the estrogen related receptor signaling pathway with the pleiotropic PPARgamma coactivator (PGC) from Tox21 10K library (AID 1224841; call rule not given here; note: actives are mostly falling curves and most rising ones were filed inactive; nearly all actives have a fitted effect of over 50% in size; note: potency is the fitted concentration of half-maximal effect)
Method in brief: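 Test chemicals dissolved in DMSO were applied to pre-incubated (6 h) PGC/ERR cells at 2,000 cells/well for an 18 h, 37 C treatment; reporter luminescence was then read using One-Glo.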

[9] = qHTS assay to identify small molecule agonists of the estrogen related receptor signaling pathway with the pleiotropic PPARgamma coactivator (PGC) from Tox21 10K library (AID 1224842); note: nearly all actives have a fitted effect of over 15% in size
Method in brief: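 PGC/ERR reporter cells (NTP line) were seeded 2,000 per well, rested 6 h at 37 C/5% CO2, then pin-dosed with compounds in DMSO for 18 h at 37 C; luciferase read by One-Glo luminescence after 30 min at room temperature.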

[10] = molecular target: Thyrotropin receptor (Homo sapiens) (UniProt P16473); experiment: qHTS assay to identify small molecule agonists of the thyroid stimulating hormone receptor (TSHR) signaling pathway (AID 1224843; calls by dose curve; note: nearly all actives have a fitted effect of over 45% in size; note: potency is the fitted concentration of half-maximal effect)
Method in brief: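 Using 15 concentrations per compound in triplicate, cAMP production was monitored in TSHR-HEK293 cells after 30 min compound incubation at RT; HTRF reagents followed, with fluorescence intensity recorded after 1 h.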

[11] = qHTS assay to identify small molecule agonists of the hypoxia (HIF-1) signaling pathway - cell viability counter screen (AID 1224844; calls by dose curve; note: nearly all actives have a fitted effect of over 50% in size; note: potency is the fitted concentration of half-maximal effect)
Method in brief: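 HRE-bla ME-180; 0.5% dFBS; cpd 17 h, 37C, 5% CO2; CellTiter-Glo lum., 30 min RT, post-FRET read, same wells.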

[12] = molecular target: Nuclear receptor subfamily 1 group I member 3 (Homo sapiens) (UniProt Q14994); experiment: qHTS assay to identify small molecule antagonists of the constitutive androstane receptor (CAR) signaling pathway (AID 1224838);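 note: HepG2 cells stably expressing hCAR with CYP2B6 luciferase reporter stimulated by CITCO; nearly all actives have a fitted effect of over 40% in size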; note: potency is the fitted concentration of half-maximal effect
Method in brief: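 Human hepatoma HepG2 cells expressing hCAR and a CYP2B6 promoter (2.2 kb) luciferase construct; compound titration (15 points) with 50 nM CITCO final, 24 h at 37 C/5% CO2; luminescence via ONE-Glo after 30 min at room temperature.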

[13] = molecular target: Nuclear receptor subfamily 1 group I member 3 (Homo sapiens) (UniProt Q14994); experiment: qHTS assay to identify small molecule agonists of the constitutive androstane receptor (CAR) signaling pathway (AID 1224839); note: nearly all actives have a fitted effect of over 15% in size; note: potency is the fitted concentration of half-maximal effect;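 for activation: HepG2 cells stably carrying human CAR and a CYP2B6 luciferase reporter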
Method in brief: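 Using human hepatoma HepG2 cells engineered with hCAR and a CYP2B6-2.2kb reporter, 15-concentration compound series were incubated 24 h alongside PK11195 at 0.75 uM final, with luminescence quantified afterwards.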

[14] = molecular target: Luciferin 4-monooxygenase (Photinus pyralis) (UniProt P08659); experiment: qHTS assay to identify small molecule inhibitors of firefly luciferase (AID 1224835); note: nearly all actives have a fitted effect of over 25% in size
Method in brief: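 Quantitative HTS format; KM concentrations of both substrates. Purified P. pyralis FLuc activity quantified from luminescence images.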

Luciferin 4-monooxygenase (Photinus pyralis), sequence (P08659 whole entry, looked up): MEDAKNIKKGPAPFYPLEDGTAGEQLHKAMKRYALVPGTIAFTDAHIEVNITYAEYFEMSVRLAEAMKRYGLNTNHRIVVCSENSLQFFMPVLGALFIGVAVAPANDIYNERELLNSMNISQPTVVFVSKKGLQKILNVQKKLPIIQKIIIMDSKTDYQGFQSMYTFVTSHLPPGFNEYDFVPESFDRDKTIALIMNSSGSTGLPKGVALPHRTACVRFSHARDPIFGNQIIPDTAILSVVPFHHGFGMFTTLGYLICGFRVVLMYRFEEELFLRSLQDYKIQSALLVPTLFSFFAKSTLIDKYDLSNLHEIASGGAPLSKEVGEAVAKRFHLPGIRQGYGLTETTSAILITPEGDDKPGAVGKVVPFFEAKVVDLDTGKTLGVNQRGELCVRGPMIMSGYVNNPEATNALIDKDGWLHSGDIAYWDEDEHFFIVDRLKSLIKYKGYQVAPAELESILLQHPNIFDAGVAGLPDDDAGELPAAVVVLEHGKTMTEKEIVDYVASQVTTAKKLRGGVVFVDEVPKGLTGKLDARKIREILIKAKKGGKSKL
Thyrotropin receptor (Homo sapiens), sequence (P16473 whole entry, looked up): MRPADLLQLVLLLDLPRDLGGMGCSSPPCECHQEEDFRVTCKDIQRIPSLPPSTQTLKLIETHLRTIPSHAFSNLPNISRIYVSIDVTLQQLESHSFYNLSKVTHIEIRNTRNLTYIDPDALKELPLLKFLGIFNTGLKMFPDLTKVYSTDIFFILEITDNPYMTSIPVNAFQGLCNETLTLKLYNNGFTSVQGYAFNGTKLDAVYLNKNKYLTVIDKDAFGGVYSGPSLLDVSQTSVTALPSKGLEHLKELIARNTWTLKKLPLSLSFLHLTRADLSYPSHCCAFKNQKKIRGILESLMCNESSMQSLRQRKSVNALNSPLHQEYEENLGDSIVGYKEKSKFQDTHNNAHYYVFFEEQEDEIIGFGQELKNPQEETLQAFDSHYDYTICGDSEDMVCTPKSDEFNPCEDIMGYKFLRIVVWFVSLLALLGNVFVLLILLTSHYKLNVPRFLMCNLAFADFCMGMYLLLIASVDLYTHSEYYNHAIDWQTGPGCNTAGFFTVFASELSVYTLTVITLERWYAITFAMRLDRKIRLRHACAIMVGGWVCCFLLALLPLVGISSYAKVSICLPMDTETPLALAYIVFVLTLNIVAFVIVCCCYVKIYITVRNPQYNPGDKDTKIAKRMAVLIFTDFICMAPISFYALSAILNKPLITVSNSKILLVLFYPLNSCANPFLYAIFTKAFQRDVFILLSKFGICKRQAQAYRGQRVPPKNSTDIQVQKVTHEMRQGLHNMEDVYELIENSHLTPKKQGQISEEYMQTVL
Nuclear receptor subfamily 1 group I member 3 (Homo sapiens), sequence (Q14994 whole entry, looked up): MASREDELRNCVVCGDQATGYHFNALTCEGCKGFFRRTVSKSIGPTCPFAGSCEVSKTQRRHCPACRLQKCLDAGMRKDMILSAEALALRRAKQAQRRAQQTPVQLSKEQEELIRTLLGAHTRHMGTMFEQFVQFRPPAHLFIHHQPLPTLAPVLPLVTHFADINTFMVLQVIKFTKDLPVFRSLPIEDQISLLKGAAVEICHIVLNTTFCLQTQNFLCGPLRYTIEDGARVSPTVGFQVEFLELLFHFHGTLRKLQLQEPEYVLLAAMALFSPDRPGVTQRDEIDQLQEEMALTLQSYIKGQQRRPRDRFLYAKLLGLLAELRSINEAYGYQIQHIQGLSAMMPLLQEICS

CN(C)P(=O)(N(C)C)N(C)C
Potency [1]: inactive
Potency [2]: inactive
Potency [3]: inactive
Potency [4]: inactive
Potency [5]: inactive
Potency [6]: inactive
Potency [7]: inactive
Potency [8]: inactive
Potency [9]: inactive
Potency [10]: inactive
Potency [11]: inactive

CC(C)=CC1C(C(=O)OCc2cccc(Oc3ccccc3)c2)C1(C)C (stereo not given)
Potency [1]: inactive
Potency [2]: inactive
Potency [3]: inactive
Potency [4]: inactive
Potency [6]: inactive
Potency [12]: inactive
Potency [13]: 4.86 µM (active) and 6.68 µM (active)
Potency [7]: inactive
Potency [8]: inactive
Potency [9]: inactive
Potency [10]: inactive
Potency [11]: inactive

CCCCOCCOC(C)=O
Potency [1]: inactive
Potency [4]: inactive
Potency [5]: inactive
Potency [6]: inactive
Potency [12]: inactive
Potency [13]: inactive
Potency [7]: inactive
Potency [8]: inactive
Potency [9]: inactive
Potency [10]: inactive
Potency [11]: inactive

CCCCCCCCCCCCCl
Potency [1]: inactive
Potency [2]: inactive
Potency [3]: inactive
Potency [4]: inactive
Potency [14]: inactive
Potency [6]: inactive
Potency [7]: inactive
Potency [10]: inactive
Potency [11]: inactive

C=C(C)C#N
Potency [1]: inactive
Potency [2]: inactive
Potency [3]: inactive
Potency [4]: inactive
Potency [5]: inactive
Potency [6]: inactive
Potency [12]: inactive
Potency [13]: inactive
Potency [7]: inactive
Potency [10]: inactive
Potency [11]: inactive

C=CC(=O)OCC(CC)(COC(=O)C=C)COC(=O)C=C
Potency [1]: 15.9 µM (active) and 21.9 µM (active)
Potency [2]: 8.87 µM (active) and 15.4 µM (active)
Potency [3]: 2.23 µM (active)
Potency [4]: 15.8 µM (active) and 17.2 µM (active)
Potency [6]: 28 µM (active) and 19.3 µM (active)
Potency [12]: 28 µM (active) and 21.7 µM (active)
Potency [13]: inactive
Potency [7]: 8.87 µM (active) and 12.2 µM (active)
Potency [8]: 17.7 µM (active) and 21.7 µM (active)
Potency [9]: inactive
Potency [10]: 11.2 µM (active) and 15.4 µM (active)
Potency [11]: 20 µM (active) and 12.3 µM (active)

CCCCSP(=O)(SCCCC)SCCCC
Potency [1]: inactive
Potency [2]: inactive
Potency [3]: inactive
Potency [4]: inactive
Potency [14]: inactive
Potency [6]: inactive
Potency [12]: inactive
Potency [13]: 23.8 µM (active) and 8.63 µM (active)
Potency [7]: inactive
Potency [11]: inactive

CCOP(=O)(O)OCC (tested in a mixture with another compound)
Potency [1]: inactive and 17.2 µM (active)
Potency [4]: inactive and 54 µM (active)
Potency [14]: inactive
Potency [7]: inactive and 60.6 µM (active)
Potency [11]: inactive

CNC(=O)Oc1cccc2c1OC(C)(C)C2
Potency [1]: inactive
Potency [2]: inactive
Potency [3]: inactive
Potency [4]: inactive
Potency [6]: inactive
Potency [12]: inactive
Potency [13]: inactive
Potency [7]: inactive
Potency [8]: inactive
Potency [9]: inactive
Potency [10]: inactive
Potency [11]: inactive

CC(C)Nc1nc(Cl)nc(NC(C)C)n1
Potency [1]: inactive
Potency [4]: inactive
Potency [14]: inactive
Potency [5]: inactive
Potency [6]: inactive
Potency [12]: inactive
Potency [13]: inactive
Potency [7]: inactive
Potency [8]: inactive
Potency [9]: inactive
Potency [10]: inactive
Potency [11]: inactive
